Measured values: PubChem BioAssay (NCI)
Compounds without any hit were thinned out: in the full panel of roughly 83,000, 20% have a hit.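 Method: cells in 96-well plates; compound added at one concentration; 48 h incubation; percent growth measured; values under 10 scored active.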 Active and inactive are the calls of the source.

How the values were obtained:
Assay in all cases: NCI-60 one-dose screen, 48 h (100 = growth as untreated, 0 = no growth, -100 = all killed)
Details in all cases: 10 µM unless noted
HCT-15 colon = system: HCT-15 colon
HT29 colon = system: HT29 colon
SNB-75 CNS = system: SNB-75 CNS
SNB-19 CNS = system: SNB-19 CNS
PC-3 prostate = system: PC-3 prostate
SK-MEL-5 melanoma = system: SK-MEL-5 melanoma
UACC-62 melanoma = system: UACC-62 melanoma
LOX IMVI melanoma = system: LOX IMVI melanoma
SK-MEL-28 melanoma = system: SK-MEL-28 melanoma
U251 CNS = system: U251 CNS

Row | Compound | growth (HCT-15 colon) | growth (HT29 colon) | growth (SNB-75 CNS) | growth (SNB-19 CNS) | growth (PC-3 prostate) | growth (SK-MEL-5 melanoma) | growth (UACC-62 melanoma) | growth (LOX IMVI melanoma) | growth (SK-MEL-28 melanoma) | growth (U251 CNS)
1 | CC12CCC(/C(=C/NNc3ccc([N+](=O)[O-])cc3[N+](=O)[O-])C1=O)C2(C)C (stereo not given) | 23% (inactive) | 52.6% (inactive) | 136% (inactive) | 94.1% (inactive) | 59.5% (inactive) | 65.5% (inactive) | 64.5% (inactive) | 56.5% (inactive) | 83.5% (inactive) | 
2 | C=C1C(=O)O[C@H]2[C@H]1CC/C(COC(=O)NCc1ccc(Cn3c(=O)sn(-c4ccc(OC)cc4)c3=O)cc1)=C\CC[C@@]1(C)O[C@@H]21 | 4.27% (active) | -15.5% (active) | 96% (inactive) | 94.8% (inactive) | 70.3% (inactive) | 97.9% (inactive) | 60.7% (inactive) | 25% (inactive) | 71% (inactive) | 
3 | C#CCn1cnc2c(Nc3cccc(NC(=O)CCl)c3)ncnc21 | 23.4% (inactive) | 26.9% (inactive) | 33.2% (inactive) | 58.7% (inactive) | 28.6% (inactive) | 31.4% (inactive) | 19.7% (inactive) | 24% (inactive) | 39.5% (inactive) | 
4 | C=NNc1ccccc1 | 87.4% (inactive) | 108% (inactive) | 90.9% (inactive) | 93.8% (inactive) | 63.8% (inactive) | 98.8% (inactive) |  | 62.8% (inactive) | 117% (inactive) | 
5 | CCCCCCCCCCCCCCCCCCOc1ccccc1CC(=O)NCC[N+]1(C)CCOCC1 | 91.1% (inactive) | 29.8% (inactive) | 46.9% (inactive) | 25.9% (inactive) | -46.4% (active) | 75% (inactive) | 56.3% (inactive) | 55.5% (inactive) | 74.7% (inactive) | 
6 | C=CCCC(=O)N1C=CC(=O)[C@H](O)[C@@H]1/C=C/c1ccccc1 | 36.5% [100 µM] (inactive) | 39.4% [100 µM] (inactive) | 85% [100 µM] (inactive) | 44.5% [100 µM] (inactive) | 51.2% [100 µM] (inactive) | 0.433% [100 µM] (active) | 27.8% [100 µM] (inactive) | 27.9% [100 µM] (inactive) | 53.7% [100 µM] (inactive) | 
7 | Cn1cc(-c2csc(-c3cn(C)c4ccc(Br)cc34)n2)c2cnccc21 | -78.6% (active) | -76.2% (active) | -93.6% (active) | -86.9% (active) | -74.9% (active) | -55.7% (active) | -78% (active) | -92.1% (active) | -96% (active) | 
8 | COc1ccc(-c2nnc(SCC(=O)Nc3ccc(/C(C)=N\O)cc3)n2-c2ccccc2)cc1OC | 98.6% (inactive) | 91.2% (inactive) | -16.5% (active) | 75.8% (inactive) | 110% (inactive) | 94.6% (inactive) | 82.8% (inactive) | 80.1% (inactive) | 87.3% (inactive) | 
9 | CCc1cccc(Sc2cc(C(=O)N3Cc4ccc(OCCN(C)C)cc4C3)ccc2O)c1 | 30.7% (inactive) | 103% (inactive) | 121% (inactive) | 71.2% (inactive) | 54.6% (inactive) | 26.5% (inactive) | 66.5% (inactive) | 46.7% (inactive) | 90.8% (inactive) | 
10 | Cc1ccc(C(=O)c2ccc(CC(=O)N/N=C/c3ccc(O)cc3O)n2C)cc1 | 16.8% (inactive) | 64% (inactive) | 31.1% (inactive) | 49.4% (inactive) | 61.1% (inactive) | 39.3% (inactive) | 29.8% (inactive) | 18.8% (inactive) | 46.4% (inactive) | 
11 | C=C1C(=O)O[C@H]2[C@H]1CC/C(COC(=O)/C=C\C(=O)NCc1ccc(Cn3c(=O)sn(-c4ccccc4)c3=O)cc1)=C\CC[C@@]1(C)O[C@@H]21 | 42.4% (inactive) | 50.8% (inactive) | 98% (inactive) |  | 83.5% (inactive) | 106% (inactive) | 85% (inactive) | 76% (inactive) | 94.4% (inactive) | 84.3% (inactive)
12 | COc1cc2nc(Nc3cccc(F)c3)nc(Nc3cc(C)[nH]n3)c2cc1OC | -78.6% [20 µM] (active) | -54.9% [20 µM] (active) | -97.5% [20 µM] (active) |  | -81% [20 µM] (active) | -90.1% [20 µM] (active) | -95.7% [20 µM] (active) |  | -99.3% [20 µM] (active) | -55.5% [20 µM] (active)
13 | COc1ccc(C(C)=O)cc1S(N)(=O)=O | 107% (inactive) | 86% (inactive) | 101% (inactive) |  | 85.7% (inactive) | 104% (inactive) | 94.7% (inactive) | 106% (inactive) | 106% (inactive) | 98.6% (inactive)
